Source: PubChem
Shown are actives, neighbours in structure and some others; about 1.6% of the full set was active somewhere.
PPC-1+TRAIL kill: compounds killing PPC-1 cancer cells with TRAIL present (potentiator screen, no TRAIL-free arm). PPC-1 cells + TRAIL, ATPLite viability luminescence. AID 1443. 220,000 tested, 0.41% active. cell killing (% activity), % at 4 µM or 5 µM;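 active = cell killing above 50% in the first pass at 4 µM, then a duplicate retest at 5 µM averaging 50% or more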;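 note: plate controls were cells with TRAIL plus DMSO for no effect and medium-only wells lacking cells for full effect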
TRAIL sens C8: caspase-8 TRAIL sensitization; NB7+C8 cells + TRAIL, ATPlite viability luminescence; inhibition (viability loss, TRAIL sensitization), % at 10 µM; 360,000 tested, 1% active; AID 624354;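 active = compounds causing at least 50% loss of cell viability in the single-dose screen, relative to plate controls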
STAT3 inh: reduces IL-6 driven STAT3 reporter signal. inhibition, % at 5.5 µM. U3A cells, IL-6 STAT3-luciferase reporter, luminescence; host cell line lacks STAT1. 190,000 tested, 0.89% active. AID 862;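 active = inhibition above the mean inhibition across all screened compounds plus 3 SD, cut at about 44% in these data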;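 note: 0% = DMSO only wells and 100% = 100 µM nifuroxazide control wells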
Platelet DG rel: platelet dense granule release activity. 300,000 tested, 0.22% active. human platelet-rich plasma, SFLLRN dense granule ATP release, luminescence. inhibition, %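 (compounds screened at 7.5 µM in platelet-rich plasma)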;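 active = mean replicate score, as percent of positive control, at or above 50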
STAT1 inh: reduces IFN-gamma driven STAT1 reporter signal; NIH 3T3 STAT1-luciferase reporter, luminescence; inhibition, % at 5.5 µM; 200,000 tested, 0.35% active; AID 920;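 active = inhibition above a set limit, the mean inhibition across all tested compounds plus 3 SD, cut at about 34% in these data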;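 note: 0% = IFN-gamma with DMSO and 100% = IFN-gamma with 300 µM nifuroxazide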
* = called active by the depositor; ? = inconclusive; . = no result shown.

SMILES	PPC-1+TRAIL kill	TRAIL sens C8	STAT3 inh	Platelet DG rel	STAT1 inh
O=C(N/N=C/c1cccc(NC(=O)c2ccc(Cl)cc2)c1)c1ccc(O)cc1	30	61*	.	4	.
CC(C)C(=O)Nc1ncc2c(n1)CC(c1cccs1)CC2=O (centres undefined)	16	4	4	65*	-4
CCC(C)c1ccc(NC(=O)Nc2cccnc2)cc1 (centres undefined)	.	49*	.	-35	.
CCCS(=O)(=O)NC(=O)C1(C)CCN(C(=O)c2nc(C)oc2C)C1 (centres undefined)	.	-7	.	.	.
O=S1(=O)C=C[C@@H](COCc2ccccc2)N1Cc1ccc(Br)cc1	.	-12	.	.	.
CCN1/C(=C/C=C/c2sc3ccccc3[n+]2CC)Sc2ccccc21	.	71*	.	18	.
O=C1C(Cl)=C(Nc2ccccc2)C(=O)c2ccccc21	16	88*	-31	26	-7
CCCCCCCCN1C(=O)[C@H](CC(=O)NCCCOCCCC)C[C@@]2(C(=O)OC)CCCCC=C12	.	13	.	.	.
COc1ccc(C(C(=O)NC(C)(C)C)n2c(-c3ccc(C(F)(F)F)cc3)nc3ccccc32)cc1 (centres undefined)	.	-2	.	.	.
Cc1nc(-c2cccc(NC(=O)c3ccco3)c2)cs1	.	-2	.	-9	.
O=C(CN(Cc1ccccc1)C(=O)CCl)c1cccc(Br)c1	.	97*	.	.	.
CC(/C=N/NC(=O)CSc1nc(C)cc(C)n1)=C\c1ccccc1	6	1	-8	-2	-3
CN1CCN(CC(=O)N2N=C(c3cccs3)CC2c2ccco2)CC1 (centres undefined)	-3	2	2	-2	0
CC(c1ccccc1)c1nnc(NC(=O)c2ccc3c(c2)OCO3)s1 (centres undefined)	12	10	.	2	.
CN1CCN(C(=O)C2=NOC3(C2)C(=O)Nc2ccccc23)CC1 (centres undefined)	.	52*	.	.	.
O=C(Nc1ccccc1)C(=O)Nc1ccc2c(c1)N(C(=O)C1CC1)CCC2	.	47	.	89*	.
O=C1/C(=N\S(=O)(=O)c2cccs2)C([n+]2cccc(Cc3ccccc3)c2)=C([O-])c2ccccc21	30	48*	.	-3	.
COc1cc(/C=N/NC(=O)COc2ccc(C)cc2)ccc1OC(=O)c1cccs1	45	57*	-12	-2	-2
CC(C)c1ccc(NC(=O)C2(C)Cc3c(-c4ccccc4)ccnc3O2)cc1 (centres undefined)	.	-12	.	.	.
OC(c1cccc(Cl)c1)c1ncc(-c2cccc(C(F)(F)F)c2)[nH]1 (centres undefined)	.	12	.	.	.
Nc1c2ccccc2nc2ccccc12	29	64*	.	-1	.
COc1ccc(/C=C/c2nc3ccccc3c(=O)o2)cc1	.	75*	.	33	.
CN(C)S(=O)(=O)c1cccc(-c2cn3cc(Cl)ccc3n2)c1	20	18	-1	-4	-13
Cc1cccnc1CN1CCN(C(=O)c2cc(COc3ccc4ncccc4c3)on2)CC1	3	21	46*	?	36*
Nc1c2c(nc3ccccc13)CCCC2	3	-4	7	-7	-3
SMILES	PPC-1+TRAIL kill	TRAIL sens C8	STAT3 inh	Platelet DG rel	STAT1 inh
CCOc1ccc2nc(NC(=O)Nc3ccccc3)sc2c1	-5	16	16	0	-59
CC(=O)c1cccc(Nc2ccc(C#N)cc2)c1	.	-7	.	.	.
Cc1cccc(CN2CCN(C3CN(CCc4ccccc4)S(=O)(=O)C3)CC2)c1 (centres undefined)	.	-9	.	.	.
O=C(COC(=O)c1ccc2ncsc2c1)Nc1ncc(Cl)cc1Cl	0	-18	2	-17	6
Oc1c(N=Nc2ccc(F)cc2)ccc2ccccc12	.	53*	.	5	.
Cc1ccc(S(=O)(=O)N2C[C@H]3C(=O)C[C@@H](c4ccc(Cl)cc4)N(S(=O)(=O)c4ccc(C)cc4)[C@H]3C[C@H]2c2cccc3ccccc23)cc1	.	-8	.	.	.
O=C(NCc1cccc(C(F)(F)F)c1)c1ccc2nc([C@@H]3O[C@H](CO)[C@@H](O)[C@H]3O)[nH]c2c1	.	11	.	.	.
COc1ccc(C(C(=O)NC2CCCCC2)N(C(=O)CCl)c2ccc(C)cc2)cc1 (centres undefined)	72*	95*	16	2	9
O=C(Nc1cccc2cccnc12)c1ccc2sc([C@@H]3O[C@H](CO)[C@H](O)[C@H](O)[C@H]3O)nc2c1	.	17	.	.	.
COc1ccc2oc(C(=O)Nc3ccccn3)c(C)c2c1	.	62*	.	13	.
OCC1OC(n2cnc3c(=S)nc[nH]c32)CC1O (centres undefined)	.	76*	.	.	.
O=C(Nc1ccc2nc3n(c(=O)c2c1)CCCCC3)c1c(F)ccc([N+](=O)[O-])c1F	.	68*	.	-7	.
O=C1NC(=O)C2(CCC(C(=O)O)C2)N1 (centres undefined)	14	2	-1	50*	3
C/C(=N\OC(=O)c1ccc(Br)cc1)c1ccccn1	27	-8	-14	12	-6
O=C(Nc1cccc(Cl)c1)c1ccc2c(c1)OCCO2	.	59*	.	.	.
CCOC(=O)[C@]12CCCC=C1N(Cc1cccc3ccccc13)C(=O)[C@H](CC(=O)N1CCN(C(=O)c3ccco3)CC1)C2	.	15	.	.	.
COc1ccc(C(C)NC(=O)Cc2cccs2)cc1OC (centres undefined)	.	-1	.	7	.
COc1cccc(/C=N/Nc2ncnc(Cl)c2N)c1O	60*	59*	17	0	0
CCOC(=O)c1ccc(NC(=O)c2nc[nH]c2C(=O)NCCCCCNC(=O)OC(C)(C)C)cc1	12	52*	.	5	.
COC(=O)Cc1ccc2sc(-c3ccccc3)nc2c1	44	63*	9	39	-64
Cc1ccc(Cl)cc1N1CCN(C(=O)c2noc(C(C)C)c2[N+](=O)[O-])CC1	.	95*	.	-9	.
O=C(NC1CCCc2c1cnn2-c1ccccc1F)c1ccncc1 (centres undefined)	.	17	.	.	.
COc1cccc(/C=N/NC(=O)C(C)n2nnc3ccccc32)c1 (centres undefined)	14	-5	3	-1	14
CC1(C(=O)NS(=O)(=O)c2ccc(C#N)cc2)CCN1C(=O)C1(c2ccccc2)CCCC1 (centres undefined)	.	-14	.	.	.
O=C(NCCCN1CCOCC1)C1(c2ccccc2)CCCC1	-11	-7	1	70*	0
SMILES	PPC-1+TRAIL kill	TRAIL sens C8	STAT3 inh	Platelet DG rel	STAT1 inh
CCc1c(C)nc2ncnn2c1NCCc1ccc(OC)c(OC)c1	27	-2	13	-2	9
Oc1ccc(/C=N/N2CCN(C3c4ccccc4-c4ccccc43)CC2)cc1O	-13	58*	.	2	.
CC(C)(C)C(=O)c1c(N)[nH]c(C(=O)c2ccccc2)c1-c1ccccc1Br	.	-2	.	.	.
Nc1c(C(=O)Nc2nc3ccccc3s2)sc2nc(-c3cccs3)ccc12	24	96*	18	0	-51
C#CCOCCOCCOCCNc1nc(N2CCN(C(=O)CCCCCCCCCCNC(=O)[C@H](CCCCN)n3cc(CCO)nn3)CC2)nc(N2CCN(C(=O)CCCCCCCCCCNC(=O)[C@H](CCCN=C(N)N)n3cc(C[C@@H](C)CC)nn3)CC2)n1	.	0	.	.	.
COc1cccc2[nH]c3ccccc3c(=O)c12	.	2	.	13	.
O=c1oc(Nc2ccc(F)cc2)nc2ccccc12	2	7	35	70*	9
COc1cc2c(cc1OC)-c1cc(Nc3cccc(C)c3)nc(=O)n1CC2	.	-4	.	86*	.
Clc1ccc2c(NCc3ccccn3)ncnc2c1	8	14	-47	-5	-1
O=C(Nc1cccc(-c2ccc(N3CCOCC3)nn2)c1)c1ccc(F)cc1F	.	51*	.	21	.
C[C@H]1COc2cccc(N3CCSCC3)c2S(=O)(=O)N1	.	-3	.	.	.
CC1(C(=O)Nc2cnc3ccccc3c2)CCN1C(=O)CC(c1ccccc1)c1ccccc1 (centres undefined)	.	1	.	.	.
